From PubChem BioAssay AID1159580 (chemical genetic matrix, 2015)
Values joined by “and” are separate entries in the source; they are usually repeats but may differ in a detail not shown here. Equal entries are not always repeated. The whole screen tested about 5,500 compounds, of which about 2,000 (36%) were called active. Another 18% or so got no clear call; they are omitted. Cut-off read from the data, not from the text of the source: active = normalized growth mostly below about 0.91 (no sharp cut-off); inconclusive = no clear call, values can overlap the other calls; inactive = mostly above about 0.92. Some of the results follow.

Assay: chemical genetic growth profiling, strain panel (AID 1159580);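 note: tested at 20 µM; growth read once vehicle control cultures reached saturation at 30 °C; 1 = growth at the plate median or of vehicle wells; lower values mean less growth of the strain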
Conditions: S. cerevisiae deletion strains, growth OD

Measured: normalized growth

C[C@]12CCC3c4ccc(O)cc4CCC3C1CCC2=O (stereo partly drawn)
inactive: locus YAL013W, strain DEP1, hits give low values 0.968 | locus YAL021C, strain ccr4, hits give low values 1 | locus YAL026C, strain drs2, hits give low values 0.993 | locus YAL030W, strain snc1, hits give low values 1.01 | locus YBL061C, strain skt5, hits give low values 0.999 | locus YBR009C, strain hhf1, hits give low values 0.953 | locus YBR021W, strain FUR4, hits give low values 0.875 | locus YBR023C, strain chs3, hits give low values 1.01 | locus YBR171W, strain sec66, hits give low values 0.992 | locus YBR229C, strain ROT2, hits give low values 0.96 | locus YBR231C, strain swc5, hits give low values 0.975 | locus YBR279W, strain paf1, hits give low values 0.988 | locus YCL011C, strain gbp2, hits give low values 1.01 | locus YCL016C, strain dcc1, hits give low values 1.01 | locus YCL029C, strain bik1, hits give low values 0.952 | locus YCL061C, strain MRC1, hits give low values 1.01 | locus YCL069W, strain vba3, hits give low values 1 | locus YCR088W, strain abp1, hits give low values 1.01 | locus YDL005C, strain med2, hits give low values 1.02 | locus YDL035C, strain GPR1, hits give low values 0.87 | locus YDL040C, strain nat1, hits give low values 1.01 | locus YDL101C, strain DUN1, hits give low values 0.987 | locus YDL134C, strain PPH21, hits give low values 0.901 | locus YDL185W, strain tfp1, hits give low values 0.96 | locus YDL192W, strain arf1, hits give low values 0.98 | locus YDR001C, strain nth1, hits give low values 1.02 | locus YDR069C, strain doa4, hits give low values 0.993 | locus YDR101C, strain arx1, hits give low values 0.923 | locus YDR159W, strain sac3, hits give low values 0.959 | locus YDR297W, strain sur2, hits give low values 1.01 | locus YDR318W, strain mcm21, hits give low values 0.967 | locus YDR334W, strain swr1, hits give low values 1.02 | locus YDR335W, strain msn5, hits give low values 0.998 | locus YDR388W, hits give low values 0.987 | locus YDR502C, strain sam2, hits give low values 0.939 | locus YEL003W, strain gim4, hits give low values 0.942 | locus YEL037C, strain rad23, hits give low values 1.01 | locus YEL061C, strain CIN8 (second series), hits give low values 1 | locus YEL061C, strain CIN8, hits give low values 0.997 | locus YER015W, strain faa2, hits give low values 1.01 | locus YER016W, strain bim1, hits give low values 0.978 | locus YER110C, hits give low values 0.985 | locus YER111C, strain swi4, hits give low values 1.02 | locus YER155C, strain BEM2 (second series), hits give low values 0.905 | locus YER155C, strain BEM2, hits give low values 1 | locus YER167W, strain BCK2, hits give low values 1.03 | locus YFR010W, strain ubp6, hits give low values 1 | locus YGL078C, strain dbp3, hits give low values 0.969 | locus YGL086W, strain mad1, hits give low values 0.959 | locus YGL167C, strain pmr1, hits give low values 1.03 | locus YGL173C, strain kem1, hits give low values 0.963 | locus YGL227W, strain vid30, hits give low values 1.03 | locus YGL240W, strain doc1, hits give low values 0.944 | locus YGL248W, strain PDE1, hits give low values 0.962 | locus YGL253W, strain hxk2, hits give low values 0.951 | locus YGR135W, strain pre9, hits give low values 1.02 | locus YGR252W, strain gcn5, hits give low values 0.874 | locus YHR013C, strain ard1, hits give low values 1.01 | locus YHR027C, strain rpn1, hits give low values 1 | locus YHR030C, strain SLT2, hits give low values 1.01 and 0.986 | locus YHR079C, strain IRE1 (second series), hits give low values 0.992 | locus YHR079C, strain IRE1, hits give low values 0.989 | locus YHR094C, strain hxt1, hits give low values 0.999 | locus YHR129C, strain ARP1, hits give low values 1.01 | locus YHR142W, strain chs7, hits give low values 0.949 | locus YHR200W, strain rpn10, hits give low values 0.984 | locus YIL066C, strain RNR3, hits give low values 0.982 | locus YIL073C, strain SPO22, hits give low values 0.94 | locus YIL125W, strain kgd1, hits give low values 0.986 | locus YIR030C, strain dcg1, hits give low values 1.02 | locus YJL092W, strain hpr5, hits give low values 1.02 | locus YJL095W, strain BCK1 (second series), hits give low values 1.01 | locus YJL095W, strain BCK1, hits give low values 0.919 and 0.992 | locus YJL115W, strain asf1, hits give low values 1.02 | locus YJL129C, strain trk1, hits give low values 1.03 | locus YJL134W, strain LCB3, hits give low values 0.992 | locus YJL154C, strain vps35, hits give low values 1.02 | locus YJL164C, strain tpk1, hits give low values 0.957 | locus YJL166W, strain qcr8, hits give low values 0.987 | locus YJL168C, strain set2, hits give low values 1 | locus YJL187C, strain SWE1 (second series), hits give low values 0.969 | locus YJL187C, strain SWE1, hits give low values 1.01 | locus YJR043C, strain POL32, hits give low values 0.937
active: locus YDL074C, strain BRE1, hits give low values 0.766 | locus YDR137W, strain rgp1, hits give low values 0.682 | locus YDR162C, strain NBP2, hits give low values 0.761 | locus YDR195W, strain ref2 1.26 [resistant] | locus YDR392W, strain spt3, hits give low values 0.625
